# “And” between values parts separate entries of the source, which are not always exact repeats. Equal entries are not always repeated. Values without a mark were called inactive. Results filed as inconclusive are left out. The source made the active and inactive calls. Unless noted, calls come from the whole dose curve; as a rule, active = well fitted curve in either direction with a large enough effect (not every such curve was filed as active); inconclusive = small, poorly fitted or top-dose-only effect, or another doubt; inactive = flat fitted curve, though single readings scatter.
# What was measured:
# [1] = Stat Signaling Pathway (AID 446); details: ME-180 (cervical carcinoma) SIE beta-lactamase reporter, IL-6 stimulated, 5 h;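 note: ME-180 cervical cancer cells given 40 pM IL-6 alongside compound; SIE-controlled beta-lactamase reporter measured as 460/530 nm FRET emission ratio; % is set by controls: 0 for no effect and ±100 for the full control effect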
# Method in brief: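 Overnight-plated ME-180 cells bearing a STAT Inducible Element beta-lactamase reporter; 5 h co-exposure to compound and 40 pM IL-6; values normalized to 300 pM IL-6 and 125 nM JAK inhibitor controls.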
# [2] = molecular target: Glucocorticoid receptor (Homo sapiens) (UniProt P04150); experiment: GR-GFP Redistribution (AID 450;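 active = compounds whose dose series gives a full or clear partial fitted curve of increased nuclear translocation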; note: potency is the fitted concentration of half-maximal effect); details: U2OS GR-GFP nuclear translocation, laser cytometry, 2 h
# [3] = molecular target: Glucocorticoid receptor (Homo sapiens) (UniProt P04150); experiment: GR-EFC Redistribution (AID 451; calls by dose curve; note: potency is the fitted concentration of half-maximal effect); details: CHO-K1 GR-EFC translocation, beta-gal luminescence, 2 h
# Method in brief: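 CHO-K1 cells stably expressing nuclear-localized β-gal enzyme acceptor and GR fused C-terminally to the enzyme donor fragment; ligand-driven nuclear translocation restores β-gal by complementation. Compounds titrated up to 46 uM final, 2 h at 37 °C; luminescence read.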
# [4] = molecular target: Mitogen-activated protein kinase 10 (Mus musculus) (UniProt Q61831); experiment: JNK3 AlphaScreen Assay (AID 530); details: JNK3 lysate, c-Jun phosphorylation; series mostly up to 57.1 µM;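 note: kinase came from lysate of stimulated human HepG2 cells; signal reports phosphorylation of biotinylated GST-cJun 1-79 at Ser73 with 10 µM ATP; % is set by controls: 0 for no effect and ±100 for the full control effect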
# Method in brief: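 Phosphorylation of biotinylated GST-cJun(1-79) at Ser73 is measured by AlphaScreen proximity luminescence. Enzyme is JNK3 in HepG2 lysates activated with interleukin-1beta and tumor necrosis factor alpha; ATP is 10 uM final.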
# [5] = Cell Viability - N2a (AID 540; active = well fitted curve in the direction sought with a large enough effect; an effect the other way counts as inactive or inconclusive;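 note: cells exposed to compound for 40 h at 37 °C; plate controls were DMSO alone for no effect and tamoxifen control for full effect; nearly all actives have a fitted effect of over 45% in size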); details: N2a mouse neuroblastoma cell viability; at 92.2 µM (top of the series)
# Method in brief: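 Cytotoxicity was scored as loss of cellular ATP in N2a cells, a mouse neuroblastoma line. Compounds are applied in a qHTS concentration series for 40 hr at 37 °C.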
# [6] = Cell Viability - NIH 3T3 (AID 541; active = well fitted curve in the direction sought with a large enough effect; an effect the other way counts as inactive or inconclusive;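 note: cells exposed to compound for 40 hours; plate controls were DMSO alone for no effect and tamoxifen positive control for full effect; nearly all actives have a fitted effect of over 25% in size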); details: NIH 3T3 cell viability, qHTS; activity change, negative = cytotoxicity: at 92.2 µM (top of the series)
# Method in brief: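 Cells seeded at 1000/well, rested 5 hr at 37 °C, then dosed and incubated 40 hr at 37 °C. CellTiter-Glo added, 20 min room temperature, luminescence read. AC50 by Hill fit.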
# [7] = Cell Viability - HUV-EC-C (AID 542; active = well fitted curve in the direction sought with a large enough effect; an effect the other way counts as inactive or inconclusive;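 note: cells exposed to compound for 40 hours; % is set by controls: 0 for no effect and ±100 for the full control effect; nearly all actives have a fitted effect of over 35% in size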); details: HUV-EC-C endothelial cell viability, qHTS; series mostly up to 92.2 µM
# Method in brief: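 Cells were seeded at 1000 per well and incubated 5 hr at 37 °C before compound addition. After 40 hr at 37 °C, CellTiter-Glo reagent was added for 20 min and luminescence read. AC50 values came from Hill-equation modelling.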
# [8] = Cell Viability - H-4-II-E (AID 543; active = well fitted curve in the direction sought with a large enough effect; an effect the other way counts as inactive or inconclusive;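 note: cells exposed to compound for 40 hours; nearly all actives have a fitted effect of over 35% in size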; note: potency is the fitted concentration of half-maximal effect); details: H-4-II-E rat hepatoma viability; series mostly up to 92.2 µM
# Method in brief: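 Cells seeded at 1500 per well and rested 5 hr; compounds added; 40 hr incubation at 37 °C; CellTiter-Glo added, 20 min at room temperature; luminescence read. Hill-equation fits gave AC50.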
# [9] = Cell Viability - SH-SY5Y (AID 544; active = well fitted curve in the direction sought with a large enough effect; an effect the other way counts as inactive or inconclusive;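 note: cells exposed to compound for 40 hours; 0% = DMSO alone and -100% = 100 µM tamoxifen; nearly all actives have a fitted effect of over 55% in size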); details: SH-SY5Y neuroblastoma cell viability; viability change, negative = cytotoxic: at 92.2 µM (top of the series)
# Method in brief: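 Cells were plated at 1500 per well and allowed 5 hr at 37 °C. Compounds were added across a concentration range and incubated 40 hr at 37 °C. CellTiter-Glo was added for 20 min at room temperature before luminescence reading.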
# [10] = Cell Viability - Renal Proximal Tubule (AID 545; active = well fitted curve in the direction sought with a large enough effect; an effect the other way counts as inactive or inconclusive;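 note: cells exposed to compound for 40 hours; 0% = DMSO only and -100% = 100 µM tamoxifen; nearly all actives have a fitted effect of over 40% in size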); details: renal proximal tubule cells viability; at 91.7 µM (top of the series) unless noted
# Method in brief: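 Rat kidney proximal tubule cells, freshly isolated; 1000 cells/well, 5 hr settle, compound 40 hr 37 °C. CellTiter-Glo 20 min RT, luminescence read. AC50 by standard Hill fit.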
# Sequence of Glucocorticoid receptor (Homo sapiens) (P04150 whole entry, looked up, the tested form may be a part): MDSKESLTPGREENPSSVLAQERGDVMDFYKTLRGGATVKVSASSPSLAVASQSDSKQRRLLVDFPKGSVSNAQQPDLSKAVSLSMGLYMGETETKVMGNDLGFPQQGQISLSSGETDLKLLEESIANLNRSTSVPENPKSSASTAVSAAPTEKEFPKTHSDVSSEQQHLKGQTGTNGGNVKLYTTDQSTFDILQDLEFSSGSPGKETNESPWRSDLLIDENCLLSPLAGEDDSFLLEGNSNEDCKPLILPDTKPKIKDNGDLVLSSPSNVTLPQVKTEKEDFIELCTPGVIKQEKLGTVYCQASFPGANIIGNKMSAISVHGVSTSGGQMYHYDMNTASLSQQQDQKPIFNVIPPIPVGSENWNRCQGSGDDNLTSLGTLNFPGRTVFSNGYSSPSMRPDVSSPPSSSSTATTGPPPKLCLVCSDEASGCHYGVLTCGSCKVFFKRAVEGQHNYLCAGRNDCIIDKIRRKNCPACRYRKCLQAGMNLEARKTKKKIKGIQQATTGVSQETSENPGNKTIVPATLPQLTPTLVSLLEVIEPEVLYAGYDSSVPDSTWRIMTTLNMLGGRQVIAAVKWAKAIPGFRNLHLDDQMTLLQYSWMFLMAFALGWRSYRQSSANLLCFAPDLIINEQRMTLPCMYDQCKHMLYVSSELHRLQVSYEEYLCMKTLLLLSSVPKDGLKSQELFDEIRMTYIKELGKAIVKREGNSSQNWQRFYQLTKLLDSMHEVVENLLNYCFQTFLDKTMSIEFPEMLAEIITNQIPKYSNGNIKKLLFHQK
smiles,measurement,setting,value
Cc1ccc(S(=O)(=O)N[C@@H](CCCCN)C(=O)CCl)cc1,"activity, negative = inhibition",[1]; at 38 µM (top of the series),-67% (active)
same,Potency,[2],> 46 µM
same,Potency,[3],> 46 µM
same,outcome,[4],inactive
N#CC(C#N)=Cc1ccc(O)c(O)c1,"activity, negative = inhibition",[1]; at 38 µM (top of the series),-24.2%
Cc1cccc(C)c1NC1=NCCCS1,"activity, negative = inhibition",[1]; at 17.2 µM (top of the series),3.23%
same,"activity, negative = inhibition",[1]; at 38 µM (top of the series),9.43%
same,outcome,[4],inactive
O=c1[nH]c2ccccc2n1CCCN1CCC(n2c(=O)[nH]c3cc(Cl)ccc32)CC1,"activity, negative = inhibition",[1]; at 7.69 µM (top of the series),-2.55%
same,"activity, negative = inhibition",[1]; at 17.2 µM (top of the series),1.15% and 2.02%
same,"activity, negative = inhibition",[1]; at 38 µM (top of the series),-0.208%
same,outcome,[4],inactive
Clc1cccc(N2CCNCC2)c1,"activity, negative = inhibition",[1]; at 38 µM (top of the series),3.38%
same,Potency,[2],> 46 µM
same,Potency,[3],> 46 µM
same,outcome,[4],inactive
COc1ccc(Cc2nccc3cc(OC)c(OC)cc23)cc1OC,"activity, negative = inhibition",[1]; at 17.2 µM (top of the series),-7.28%
same,"activity, negative = inhibition",[1]; at 38 µM (top of the series),-33.5%
Fc1ccc(C(OCCN2CCN(CCCc3ccccc3)CC2)c2ccc(F)cc2)cc1,"activity, negative = inhibition",[1]; at 17.2 µM (top of the series),-6.45%
same,"activity, negative = inhibition",[1]; at 38 µM (top of the series),-18.6%
same,Potency,[2],> 46 µM and > 20.6 µM
same,Potency,[3],> 46 µM and > 20.6 µM
same,outcome,[4],inactive
O=C1CC[C@@]2(O)[C@H]3Cc4ccc(O)c5c4[C@@]2(CCN3CC2CC2)[C@H]1O5,"activity, negative = inhibition",[1]; at 17.2 µM (top of the series),2.9%
CCC(COC(=O)c1cc(OC)c(OC)c(OC)c1)(c1ccccc1)N(C)C (stereo unspecified),"activity, negative = inhibition",[1]; at 17.2 µM (top of the series),-7.98%
NCC(CC(=O)O)c1ccc(Cl)cc1 (stereo unspecified),"activity, negative = inhibition",[1]; at 17.2 µM (top of the series),6.38%
same,Potency,[2],> 20.6 µM
c1ccc(C2CC2)c(OCC2=NCCN2)c1,"activity, negative = inhibition",[1]; at 38 µM (top of the series),-9.49%
same,Potency,[2],> 46 µM
same,Potency,[3],> 46 µM
same,outcome,[4],inactive
CCCN1CCC[C@@H]2Cc3[nH]ncc3C[C@H]21,"activity, negative = inhibition",[1]; at 17.2 µM (top of the series),8.2%
same,"activity, negative = inhibition",[1]; at 38 µM (top of the series),-2.11% and 14.3%
same,Potency,[2],> 46 µM and > 20.6 µM
same,Potency,[3],> 46 µM and > 20.6 µM
same,outcome,[4],inactive
CCn1cc(C(=O)O)c(=O)c2ccc(C)nc21,"activity, negative = inhibition",[1]; at 17.2 µM (top of the series),10.7% and -2.6%
same,"activity, negative = inhibition",[1]; at 38 µM (top of the series),-7%
same,outcome,[4],inactive
COc1ccccc1N1CCNCC1,"activity, negative = inhibition",[1]; at 38 µM (top of the series),16.4%
same,Potency,[2],> 46 µM
same,Potency,[3],> 46 µM
O=P1(NCCCl)OCCCN1CCCl (stereo unspecified),"activity, negative = inhibition",[1]; at 17.2 µM (top of the series),-3.9%
same,Potency,[2],> 20.6 µM
same,Potency,[3],> 20.6 µM
same,outcome,[4],inactive
NCC1(CC(=O)O)CCCCC1,"activity, negative = inhibition",[1]; at 17.2 µM (top of the series),-0.102% and 1.2%
same,"activity, negative = inhibition",[1]; at 38 µM (top of the series),-12.4%
same,Potency,[2],> 46 µM and > 20.6 µM
same,Potency,[3],> 46 µM and > 20.6 µM
same,outcome,[4],inactive
CC(CCc1ccccc1)NC(C)C(O)c1ccc(O)cc1 (stereo unspecified),"activity, negative = inhibition",[1]; at 17.2 µM (top of the series),22.4%
same,Potency,[2],> 20.6 µM
CC[N+]1(C)CCCC(OC(=O)C(O)(c2ccccc2)c2ccccc2)C1 (stereo unspecified),"activity, negative = inhibition",[1]; at 17.2 µM (top of the series),-1.5%
same,Potency,[2],> 20.6 µM
C=C1CC[C@@]2(O)[C@H]3Cc4ccc(O)c5c4[C@@]2(CCN3CC2CC2)[C@H]1O5,"activity, negative = inhibition",[1]; at 17.2 µM (top of the series),2.91%
same,Potency,[2],> 20.6 µM
CN(C)[C@@H]1C(=O)C(C(N)=O)=C(O)[C@@]2(O)C(=O)C3=C(O)c4c(O)cccc4[C@@](C)(O)[C@H]3C[C@@H]12,"activity, negative = inhibition",[1]; at 17.2 µM (top of the series),-6.17%
same,Potency,[2],> 20.6 µM
CN1C[C@H](CNC(=O)OCc2ccccc2)C[C@@H]2c3cccc4c3c(cn4C)C[C@H]21,"activity, negative = inhibition",[1]; at 17.2 µM (top of the series),-8.15%
CC(=O)[C@H]1CC[C@H]2[C@@H]3CC[C@H]4C[C@H](O)CC[C@]4(C)[C@H]3C(=O)C[C@]12C,"activity, negative = inhibition",[1]; at 17.2 µM (top of the series),-6.19%
Cc1ncc(CNC(=O)N(CCCl)N=O)c(N)n1,"activity, negative = inhibition",[1]; at 38 µM (top of the series),-6.98%
same,Potency,[2],> 46 µM
same,Potency,[3],> 46 µM
same,outcome,[4],inactive
c1ccc2c(c1)OCC(C1=NCCN1)O2 (stereo unspecified),"activity, negative = inhibition",[1]; at 17.2 µM (top of the series),-5.78%
same,Potency,[2],> 20.6 µM
NP(N)(=O)NC(=O)c1ccc(F)cc1,Potency,[2],> 46 µM
same,Potency,[3],> 46 µM
same,outcome,[4],inactive
CNCC(O)c1ccc(O)cc1 (stereo unspecified),"activity, negative = inhibition",[1]; at 17.2 µM (top of the series),14.9%
same,Potency,[2],> 20.6 µM
same,"activity change, negative = cytotoxicity",[5],-10.6%
same,"activity change, negative = cytotoxicity",[6],2.22%
same,outcome,[7],inactive
same,Potency,[8],inactive
same,"viability change, negative = cytotoxic",[9],-15.7%
same,"activity change, negative = cytotoxicity",[10],-6.79%
Clc1ccc(COC(Cn2ccnc2)c2ccc(Cl)cc2Cl)cc1 (stereo unspecified),"activity, negative = inhibition",[1]; at 17.2 µM (top of the series),-23%
same,Potency,[2],> 20.6 µM
same,outcome,[4],inactive
same,"activity change, negative = cytotoxicity",[5],-110% (active)
same,"activity change, negative = cytotoxicity",[6],-82% (active)
same,Potency,[8],39.8 µM (active)
same,"viability change, negative = cytotoxic",[9],-84.8% (active)
same,"activity change, negative = cytotoxicity",[10],-83.1% (active)

# From PubChem BioAssay (NCATS)
